Screening data as filed in PubChem BioAssay.
eLon inh – inhibits E. coli Lon protease; purified E. coli Lon protease, fluorescence polarization; 0.42% of 360,000 active; P0A9M0; inhibition, % at 7.94 µM; in the data active = inhibition above about 13%, passing the limit was not always enough;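 also: 0% = enzyme with probe and DMSO and 100% = no enzyme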
Keap1-Nrf2 PPI – inhibitors of human Keap1-Nrf2 protein-protein interaction; 0.15% of 340,000 active; Q14145; Keap1 Kelch-Nrf2 peptide fluorescence polarization, 1536-well; AID 504523; inhibition, % at 9.4 µM; in the data active = inhibition above about 12%;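 also: human Keap1 Kelch domain with fluorescein labeled Nrf2 9mer peptide probe; 0% = neutral control wells and 100% = peptide positive control; higher means more block of Keap1 binding to Nrf2 peptide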
Target sequence (Q14145 whole entry, looked up, the tested form may be a part): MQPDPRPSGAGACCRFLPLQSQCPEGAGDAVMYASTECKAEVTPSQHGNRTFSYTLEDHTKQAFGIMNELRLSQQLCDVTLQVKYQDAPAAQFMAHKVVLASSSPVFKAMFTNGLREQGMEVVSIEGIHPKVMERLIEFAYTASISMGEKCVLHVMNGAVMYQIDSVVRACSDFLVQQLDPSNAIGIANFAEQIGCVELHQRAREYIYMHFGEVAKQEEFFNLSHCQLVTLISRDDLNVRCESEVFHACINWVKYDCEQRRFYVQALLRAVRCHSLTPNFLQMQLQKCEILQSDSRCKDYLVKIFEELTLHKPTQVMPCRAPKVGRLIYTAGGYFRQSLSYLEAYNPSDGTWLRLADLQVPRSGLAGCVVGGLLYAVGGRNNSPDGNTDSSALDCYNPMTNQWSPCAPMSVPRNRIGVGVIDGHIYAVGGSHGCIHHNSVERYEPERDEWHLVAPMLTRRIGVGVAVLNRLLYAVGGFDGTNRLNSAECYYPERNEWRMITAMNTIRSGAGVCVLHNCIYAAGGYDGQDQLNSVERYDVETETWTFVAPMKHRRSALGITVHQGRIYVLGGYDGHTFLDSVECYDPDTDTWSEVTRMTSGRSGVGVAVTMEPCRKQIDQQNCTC
cardiac RTF act – increases calcium sensitivity of human cardiac regulated thin filaments; P19429+P45379; IANBD-labeled TnC RTF fluorescence at EC20 calcium; 0% EC20 calcium, 100% full calcium; activation, % at 7.2 µM; 0.24% of 340,000 active; AID 493008;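 active = activation above the mean over all tested compounds plus 3 SD, cut at about 30% in these data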;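 also: rise in fluorescence read as greater calcium sensitivity of cardiac thin filaments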
Cardiac RTF inh – cardiac RTF calcium desensitization | IANBD-labeled cardiac RTF, Ca2+ fluorescence | P19429+P45379 | 0.12% of 340,000 active | AID 493244 | inhibition, % at 7.15 µM;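 active = inhibition above the mean inhibition of all tested compounds plus 3 SD, cut at about 17% in these data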;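 also: assay run at fixed EC70 calcium of 1.6 mM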
C-LANA FP – inhibitors of KSHV LANA C-terminal domain DNA binding; 0.078% of 340,000 active; inhibition, % at 9 µM; AID 504423; MBP-C-LANA/FAM-LBS DNA binding, fluorescence polarization;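 active = highest replicate inhibition at or above 60% at 9 µM, even if other replicates fall short; inactive = all replicates below 60% inhibition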;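 also: 0% = neutral control wells and 100% = 4 µM acridine orange control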
Keap1 Kelch bind – binders of human Keap1 Kelch domain; shares compounds with Keap1-Nrf2 PPI; Keap1 Kelch thermal shift, delta Tm; hits give high values; 8% of 400 active; max delta Tm, degrees C; in the data active = max delta Tm above about 0.48 degrees C
Dye-only ctr – dye artifact in Keap1 thermal shift counter-screen | shares compounds with Keap1-Nrf2 PPI | Sypro Orange dye-only thermal melt, no protein, delta Tm; top dose 26 µM | delta Tm, degrees C (concentration not given with the values) | 140 tested, under 10 active | AID 651858;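 active = at highest dose tested, delta Tm positive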
* marks the source's active call; other numbers are inactive results. An excerpt weighted towards active compounds, which were near 0.82% of everything screened.

For Cc1ccc(S(=O)(=O)Nc2ccc(O)c3ccccc23)c(C)c1 the results were eLon inh 7.2, Keap1-Nrf2 PPI 12.1*, cardiac RTF act -2.6, Cardiac RTF inh -6.1, C-LANA FP 1.3 and Keap1 Kelch bind 1.23*.
`CCCCCSc1nnc2c(n1)OC(C)N(C(C)=O)c1ccccc1-2` (stereo not given) gave eLon inh -4.2, Keap1-Nrf2 PPI 13.4*, cardiac RTF act 4.0, Cardiac RTF inh -6.4, C-LANA FP -0.1 and Keap1 Kelch bind -0.03.
For Clc1ccc(-c2noc(CN3CCOCC3)n2)cc1 the results were eLon inh 9.4, Keap1-Nrf2 PPI 68.4*, Keap1 Kelch bind -0.18 and Dye-only ctr -22.5.
Screening Cc1c(C(=O)Nc2cccc(F)c2)cnn1-c1ccccc1 returned eLon inh 4.7, Keap1-Nrf2 PPI -4.3, cardiac RTF act -4.3, Cardiac RTF inh 3.1 and C-LANA FP 0.7.
`CCOc1ccc(N2C(=O)CC(Cc3cc(C)cc(C)c3)C2=O)cc1` (stereo not given) gave eLon inh -5.6, Keap1-Nrf2 PPI 3.5, cardiac RTF act -4.5, Cardiac RTF inh 0.0 and C-LANA FP 1.3.
For O=C(Cc1ccc(S(=O)(=O)N2CCCC2)s1)Nc1nc2c(s1)CCCC2 the results were eLon inh -18.2, Keap1-Nrf2 PPI 13.1*, cardiac RTF act 5.4, Cardiac RTF inh -14.4, C-LANA FP 10.3, Keap1 Kelch bind -0.08 and Dye-only ctr -29.4.
`Cc1cc(C)c(S(=O)(=O)NC2CCN(Cc3ccccc3)CC2)c(C)c1` gave eLon inh -9.1, Keap1-Nrf2 PPI 1.1, cardiac RTF act 0.2, Cardiac RTF inh -1.6 and C-LANA FP -0.2.
COc1ccc(N2CCN(C(=O)C3CC(=O)N(c4ccc(C)cc4)C3)CC2)cc1 (stereo not given) was read as eLon inh 3.5, Keap1-Nrf2 PPI 4.7 and C-LANA FP 2.2.
Screening CCN(CC)c1ccc2cc(S(=O)(=O)c3ccc(Cl)cc3)c(=O)oc2c1 returned eLon inh -37.8, Keap1-Nrf2 PPI 32.8*, cardiac RTF act 253.4*, Cardiac RTF inh -291.0, C-LANA FP 41.0, Keap1 Kelch bind 0.91 and Dye-only ctr -22.5.
`O=[N+]([O-])c1cncc([N+](=O)[O-])c1Nc1cccc(O)c1` gave eLon inh -13.4, Keap1-Nrf2 PPI 35.2*, cardiac RTF act 0.6, Cardiac RTF inh -9.3, C-LANA FP 27.0 and Keap1 Kelch bind -0.14.
Cc1ccc2cc(CN(CCCO)S(=O)(=O)c3cccc4nsnc34)c(=O)[nH]c2c1C was read as eLon inh -6.5, Keap1-Nrf2 PPI 13.6*, cardiac RTF act 6.8, Cardiac RTF inh -6.9, C-LANA FP -1.5, Keap1 Kelch bind -0.15 and Dye-only ctr -34.2.
Screening Cc1cc(C(N)=O)c2ccccc2n1 returned eLon inh -5.8, Keap1-Nrf2 PPI 5.7, cardiac RTF act 7.7, Cardiac RTF inh -10.6 and C-LANA FP -0.8.
Screening c1ccc(Nc2nc3ccccc3n3nnnc23)cc1 returned eLon inh -29.8, Keap1-Nrf2 PPI 24.4*, cardiac RTF act 2.9, Cardiac RTF inh -12.3, C-LANA FP 12.5, Keap1 Kelch bind -0.12 and Dye-only ctr -27.9.
`C[C@@H]1CN([C@@H](C)CO)C(=O)CCCn2nncc2CO[C@H]1CN(C)C(=O)NC1CCCCC1` gave eLon inh 3.1.
CN(C)CCN(C(=O)C1CCN(S(=O)(=O)c2cccs2)CC1)c1nc2ccccc2s1 was read as eLon inh -1.6, Keap1-Nrf2 PPI -2.1, cardiac RTF act 10.0, Cardiac RTF inh -9.1 and C-LANA FP -1.5.
OC(Cc1ccncc1)(c1ccccc1)c1ccccc1 was read as eLon inh 4.6, Keap1-Nrf2 PPI 28.0*, cardiac RTF act -0.6, Cardiac RTF inh -7.4, C-LANA FP -1.4 and Keap1 Kelch bind -0.11.
`Oc1[nH]c2ccccc2c1N=Nc1ccccc1` gave eLon inh -0.5, Keap1-Nrf2 PPI 19.6*, cardiac RTF act 16.8, Cardiac RTF inh -18.2, C-LANA FP 3.4 and Keap1 Kelch bind -0.03.
Screening CN1CC=C2C(C#N)=C(N)C(C#N)(C#N)[C@H](c3cccs3)[C@H]2C1 returned eLon inh 109.0*, Keap1-Nrf2 PPI 26.0*, cardiac RTF act 41.4*, Cardiac RTF inh -85.7, C-LANA FP 56.8, Keap1 Kelch bind -0.02 and Dye-only ctr -27.6.
For CCOc1cc(/C=N/NC(=O)c2ccc(-c3csc(Nc4ccc(C)cc4)n3)cc2)ccc1OCC(=O)O the results were eLon inh -2.7, Keap1-Nrf2 PPI 0.1 and C-LANA FP 2.1.
`CC(OC(=O)c1ccc([N+](=O)[O-])o1)C(=O)NC1CCCCC1C` (stereo not given) gave eLon inh 4.1, Keap1-Nrf2 PPI 20.8*, cardiac RTF act 6.2, Cardiac RTF inh 2.2, C-LANA FP 10.4 and Keap1 Kelch bind -0.07.
Screening CCCc1cc(CN(C)C(=O)CC2C(=O)NCCN2Cc2ccccc2C)[nH]n1 (stereo not given) returned eLon inh -4.4, Keap1-Nrf2 PPI 1.0, cardiac RTF act 6.4, Cardiac RTF inh -1.4 and C-LANA FP -0.4.
For COc1ccc(C(C)=NNc2ccc([N+](=O)[O-])cc2S(=O)(=O)Nc2ccccc2C(=O)O)c(OC)c1 the results were eLon inh -8.6, Keap1-Nrf2 PPI 32.1*, cardiac RTF act -1.1, Cardiac RTF inh -2.9, C-LANA FP 13.7, Keap1 Kelch bind 3.27* and Dye-only ctr -21.
CCOC(=O)CC1C(=O)NCCN1C(=O)c1ccc(C)cc1 (stereo not given) was read as eLon inh -0.4, Keap1-Nrf2 PPI -7.9, cardiac RTF act 3.5, Cardiac RTF inh 2.8 and C-LANA FP 1.3.
CCOc1ccc(NS(=O)(=O)c2ccc(C)c(C(=O)NCCCn3ccnc3)c2)cc1 was read as eLon inh -2.0, Keap1-Nrf2 PPI 1.7, cardiac RTF act -2.6, Cardiac RTF inh 2.0 and C-LANA FP -0.4.
CCOC(=O)c1ccc(CNC(=O)CSc2nnc(-c3ccncc3)o2)cc1 was read as eLon inh -4.0, Keap1-Nrf2 PPI -0.3, cardiac RTF act 6.0, Cardiac RTF inh 8.3 and C-LANA FP 0.4.
Screening O=C(NNC(=O)c1ccc(Br)o1)c1csc(N2CCOCC2)n1 returned eLon inh -1.5, Keap1-Nrf2 PPI 46.0*, cardiac RTF act 7.2, Cardiac RTF inh -10.8, C-LANA FP 26.5, Keap1 Kelch bind -0.12 and Dye-only ctr -23.8.
`CC(Oc1ccc(Br)cc1)C(=O)NCCCN1CCCC1=O` (stereo not given) gave eLon inh -2.0, Keap1-Nrf2 PPI 1.9, cardiac RTF act 2.7, Cardiac RTF inh 0.6 and C-LANA FP -1.9.
